Source: PubChem BioAssay AID1159580 (chemical genetic matrix, 2015)
In all, about 5,500 compounds went through this assay and about 2,000 (36%) were called active. Inconclusive results (about 18%) are left out. Cut-off read from the data, not from the text of the source: active = normalized growth mostly below about 0.91 (no sharp cut-off); inconclusive = no clear call, values can overlap the other calls; inactive = mostly above about 0.92. This is one part of the list.

Test: chemical genetic growth profiling, strain panel (AID 1159580);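 note: tested at 20 µM; growth read once vehicle control cultures reached saturation at 30 °C; 1 = growth at the plate median or of vehicle wells; lower values mean less growth of the strain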
Conditions: growth OD

Measured: normalized growth

O=c1c(O)cc([C@H]2Oc3cc(O)cc(O)c3C[C@H]2O)cc2c([C@H]3Oc4cc(O)cc(O)c4C[C@H]3O)cc(O)c(O)c12
inactive: S. cerevisiae deletion strains, locus YJR066W, strain TOR1, active compounds read low 0.921 | S. cerevisiae deletion strains, locus YKL009W, strain mrt4, active compounds read low 1.09 | S. cerevisiae deletion strains, locus YKL068W, active compounds read low 1.01 | S. cerevisiae deletion strains, locus YKL160W, strain elf1, active compounds read low 1.01 | S. cerevisiae deletion strains, locus YKL190W, strain CNB1, active compounds read low 1.02 | S. cerevisiae deletion strains, locus YKR001C, strain vps1, active compounds read low 1.02 | S. cerevisiae deletion strains, locus YKR026C, strain gcn3, active compounds read low 0.987 | S. cerevisiae deletion strains, locus YKR091W, strain srl3, active compounds read low 1.03 | S. cerevisiae deletion strains, locus YLL001W, strain dnm1, active compounds read low 1.03 | S. cerevisiae deletion strains, locus YLL026W, active compounds read low 1.04 | S. cerevisiae deletion strains, locus YLL041C, strain sdh2, active compounds read low 1.03 | S. cerevisiae deletion strains, locus YLR027C, strain aat2, active compounds read low 1.02 | S. cerevisiae deletion strains, locus YLR039C, strain RIC1, active compounds read low 1.15 | S. cerevisiae deletion strains, locus YLR058C, strain SHM2, active compounds read low 1 | S. cerevisiae deletion strains, locus YLR102C, strain apc9, active compounds read low 1.02 | S. cerevisiae deletion strains, locus YLR113W, strain HOG1, active compounds read low 1.03 | S. cerevisiae deletion strains, locus YLR221C, strain rsa3, active compounds read low 1.03 | S. cerevisiae deletion strains, locus YLR258W, strain gsy2, active compounds read low 1.02 | S. cerevisiae deletion strains, locus YLR262C, strain YPT6 (second series), active compounds read low 1.06 | S. cerevisiae deletion strains, locus YLR262C, strain YPT6, active compounds read low 1.19 | S. cerevisiae deletion strains, locus YLR268W, strain sec22, active compounds read low 1.03 | S. cerevisiae deletion strains, locus YLR320W, strain mms22, active compounds read low 1.07 | S. cerevisiae deletion strains, locus YLR342W, strain FKS1 (second series), active compounds read low 1.01 | S. cerevisiae deletion strains, locus YLR342W, strain FKS1, active compounds read low 1.01 | S. cerevisiae deletion strains, locus YLR357W, strain rsc2, active compounds read low 0.989 | S. cerevisiae deletion strains, locus YLR370C, strain arc18, active compounds read low 1.01 | S. cerevisiae deletion strains, locus YLR371W, strain rom2, active compounds read low 0.977 | S. cerevisiae deletion strains, locus YLR384C, strain iki3, active compounds read low 1.03 | S. cerevisiae deletion strains, locus YLR418C, strain cdc73, active compounds read low 1.03 | S. cerevisiae deletion strains, locus YML016C, strain PPZ1, active compounds read low 1 | S. cerevisiae deletion strains, locus YML032C, strain rad52, active compounds read low 1.02 | S. cerevisiae deletion strains, locus YML120C, strain ndi1, active compounds read low 1.03 | S. cerevisiae deletion strains, locus YML124C, strain tub3, active compounds read low 1.02 | S. cerevisiae deletion strains, locus YMR058W, strain fet3, active compounds read low 0.955 | S. cerevisiae deletion strains, locus YMR078C, strain ctf18, active compounds read low 1.02 | S. cerevisiae deletion strains, locus YMR125W, strain sto1, active compounds read low 1.03 | S. cerevisiae deletion strains, locus YMR129W, active compounds read low 1.04 | S. cerevisiae deletion strains, locus YMR205C, strain PFK2, active compounds read low 1.09 | S. cerevisiae deletion strains, locus YMR223W, strain ubp8, active compounds read low 1 | S. cerevisiae deletion strains, locus YMR231W, strain pep5, active compounds read low 1.02 | S. cerevisiae deletion strains, locus YMR263W, strain SAP30, active compounds read low 1.03 | S. cerevisiae deletion strains, locus YMR307W, strain GAS1, active compounds read low 0.915 | S. cerevisiae deletion strains, locus YNL067W, strain RPL9B, active compounds read low 1.02 | S. cerevisiae deletion strains, locus YNL071W, strain lat1, active compounds read low 1.05 | S. cerevisiae deletion strains, locus YNL183C, strain NPR1, active compounds read low 0.95 | S. cerevisiae deletion strains, locus YNL209W, strain ssb2, active compounds read low 0.996 | S. cerevisiae deletion strains, locus YNL233W, strain BNI4, active compounds read low 1.04 | S. cerevisiae deletion strains, locus YNL248C, strain rpa49, active compounds read low 0.999 | S. cerevisiae deletion strains, locus YNL250W, strain rad50, active compounds read low 1.05 | S. cerevisiae deletion strains, locus YNL271C, strain bni1, active compounds read low 1 | S. cerevisiae deletion strains, locus YNL298W, strain CLA4, active compounds read low 1.02 | S. cerevisiae deletion strains, locus YNL307C, strain MCK1, active compounds read low 1.02 | S. cerevisiae deletion strains, locus YNL322C, strain KRE1 (second series), active compounds read low 1.07 | S. cerevisiae deletion strains, locus YNL322C, strain KRE1, active compounds read low 1.01 | S. cerevisiae deletion strains, locus YNR049C, strain mso1, active compounds read low 1.04 | S. cerevisiae deletion strains, locus YNR052C, strain pop2, active compounds read low 0.963 | S. cerevisiae deletion strains, locus YOL006C, strain TOP1, active compounds read low 1.03 | S. cerevisiae deletion strains, locus YOL012C, strain htz1 1.21 | S. cerevisiae deletion strains, locus YOL147C, strain pex11, active compounds read low 1.01 | S. cerevisiae deletion strains, locus YOR001W, strain rrp6, active compounds read low 1.03 | S. cerevisiae deletion strains, locus YOR061W, strain CKA2, active compounds read low 1.02 | S. cerevisiae deletion strains, locus YOR069W, strain VPS5, active compounds read low 1 | S. cerevisiae deletion strains, locus YOR070C, strain gyp1, active compounds read low 1.01 | S. cerevisiae deletion strains, locus YOR080W, strain dia2, active compounds read low 1.06 | S. cerevisiae deletion strains, locus YOR083W, strain WHI5, active compounds read low 1.01 | S. cerevisiae deletion strains, locus YOR106W, strain vam3, active compounds read low 1.04 | S. cerevisiae deletion strains, locus YOR136W, strain idh2, active compounds read low 1.02 | S. cerevisiae deletion strains, locus YOR144C, strain elg1, active compounds read low 1.02 | S. cerevisiae deletion strains, locus YOR184W, strain ser1, active compounds read low 1.06 | S. cerevisiae deletion strains, locus YOR231W, strain MKK1, active compounds read low 1.01 | S. cerevisiae deletion strains, locus YOR265W, strain rbl2, active compounds read low 1.03 | S. cerevisiae deletion strains, locus YOR270C, strain vph1, active compounds read low 1.14 | S. cerevisiae deletion strains, locus YOR290C, strain snf2, active compounds read low 1.01 | S. cerevisiae deletion strains, locus YOR316C, strain cot1, active compounds read low 1.01 | S. cerevisiae deletion strains, locus YPL051W, strain arl3, active compounds read low 1.02 | S. cerevisiae deletion strains, locus YPL078C, strain atp4, active compounds read low 1.01 | S. cerevisiae deletion strains, locus YPL106C, strain sse1, active compounds read low 1 | S. cerevisiae deletion strains, locus YPL240C, strain hsp82, active compounds read low 1.04 | S. cerevisiae deletion strains, locus YPL256C, strain CLN2, active compounds read low 0.992 | S. cerevisiae deletion strains, locus YPR119W, strain clb2, active compounds read low 1.03 | S. cerevisiae deletion strains, locus YPR141C, strain kar3, active compounds read low 0.993 | S. cerevisiae deletion strains, locus YPR163C, strain tif3, active compounds read low 1.01 | S. cerevisiae deletion strains, locus YPR167C, strain met16, active compounds read low 1.02 | S. cerevisiae deletion strains, strain wtn01, active compounds read low 1.03 | S. cerevisiae strains, strain wild type, active compounds read low 0.998
